Experimental findings from article PMC5540273 (PLoS ONE, 2017) are described below.

The structures appear in SMILES notation.

Some test systems named below: MST4; MTOR; MUSK; MYLK2; MYLK4; MYLK; MYO3A; MYO3B.
Common to all, as to conditions: concentration: 1 μM, replicates: in singlicate; n = 1
Another experiment has as its system T1, MST2.
T1 construct: gene STK3

The next experiment deals with T2, MST3.
T2 construct: gene STK24
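Further: KINOMEscan kinase panel screen.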

As to `Fc1cc(Cl)ccc1Nc1ccnc2cc(-c3ccc(CN4CCCCC4)o3)ccc12` [GW560116], the “%Inh” value in the experiment on MST2 came to 0%; in the experiment on MST3, 15%; in the experiment on MST4 it was 0%; in the experiment on MTOR it was 0%; in the experiment on MUSK, 0%; in the experiment on MYLK2, 27%. Besides, the “%Inh” value stood at 5% in the experiment with MYLK4, 11% in the experiment on MYLK, 31% in the experiment on MYO3A and 0% in the experiment on MYO3B.
Consider `Cc1cccc(-c2nc(C)cc(Nc3ccncc3)n2)n1` [GSK257997], for which the “%Inh” value in the experiment with MST2 is 0%; with MST3, 0%; with MST4, 0%; in the experiment with MTOR it was 13%; in the experiment on MUSK, 0%; in the experiment with MYLK2, 16%. Moreover, the “%Inh” value in the experiment with MYLK4 is listed as 9%; in the experiment with MYLK it was 5%; in the experiment with MYO3A, 6%; in the experiment on MYO3B it was 0%.
`O=C(Nc1n[nH]c2cc(-c3cccc(F)c3F)ccc12)C1CC1` [SB-733894]: the “%Inh” value with MST2 worked out at 31%; with MST3, 0%; in the experiment on MST4, 8%; in the experiment on MTOR it was 0%; with MUSK, 0%; in the experiment on MYLK2 it was 90.2%. Further, the “%Inh” value is 0% in the experiment with MYLK4, 8% in the experiment on MYLK, 2% in the experiment with MYO3A and 0% in the experiment on MYO3B.
Take `CN(C)CCN(C)C(=O)c1cc(-c2ccncc2)c(-c2ccc(Cl)c(O)c2)o1.Cl.Cl` [SB-710397]: the “%Inh” value with MST2 is listed as 0%; in the experiment with MST3 it was 0%; in the experiment with MST4 it was 0%; in the experiment on MTOR, 33%; in the experiment with MUSK it was 18%; in the experiment with MYLK2, 11%. The “%Inh” value in the experiment on MYLK4 came out at 0%; with MYLK, 10%; with MYO3A it was 0%; in the experiment with MYO3B it was 0%.
On to `NC(=O)c1nnc2ccccc2c1N`, for which the “%Inh” value is 65% with MST2; 0% in the experiment with MST3; 15% with MST4; 10% in the experiment with MTOR; 10% with MUSK; 0% in the experiment on MYLK2. For the same compound, the “%Inh” value in the experiment on MYLK4 is reported as 78%; with MYLK, 37%; in the experiment on MYO3A, 9%; in the experiment on MYO3B, 5%.
For the compound `COc1cc2nccc(Nc3ccc(NC(=O)c4ccc(C)cc4)c(O)c3)c2cc1OC.Cl` [GW440132], the “%Inh” value in the experiment with MST2 came to 0%; in the experiment on MST3, 0%; with MST4, 0%; in the experiment on MTOR it was 4%; in the experiment with MUSK, 13%; in the experiment on MYLK2 it was 4%. The “%Inh” value in the experiment with MYLK4 was 0%; in the experiment with MYLK, 11%; in the experiment on MYO3A, 10%; in the experiment with MYO3B it was 0%.
Take `O=S(=O)(c1ccc(-c2ccnc3[nH]ccc23)cc1)N1CCCC1` [GSK846226]: the “%Inh” value is 4% with MST2; 14% in the experiment with MST3; 0% in the experiment on MST4; 12% in the experiment with MTOR; 0% in the experiment with MUSK; 3% with MYLK2. Moreover, the “%Inh” value came to 62% with MYLK4, 22% with MYLK, 10% with MYO3A and 0% with MYO3B.
Take `O=C(O)COc1ncnc2cc(-c3ccc4[nH]ncc4c3)sc12`: the “%Inh” value in the experiment on MST2 is 40%; with MST3, 24%; with MST4, 0%; in the experiment with MTOR, 14%; in the experiment on MUSK it was 9%; with MYLK2, 31%. Besides, the “%Inh” value with MYLK4 is 22%; with MYLK it was 7%; with MYO3A, 0%; in the experiment with MYO3B, 0%.
Regarding `COc1ccc(Nc2nccc(-c3cccc(NC(=O)c4cc5cc(F)ccc5[nH]4)c3)n2)cc1` [GSK1229782], the “%Inh” value in the experiment with MST2 is given as 24%; in the experiment with MST3 it was 15%; in the experiment with MST4, 0%; with MTOR it was 21%; in the experiment with MUSK it was 6%; in the experiment with MYLK2, 19%. Further, the “%Inh” value in the experiment on MYLK4 is 11%; in the experiment with MYLK, 31%; in the experiment with MYO3A, 60%; in the experiment on MYO3B, 0%.
Turning to `Cc1cc(-c2ccc3c(c2)CC[C@@H](N[C@@H](C)c2ccccc2)C3)cnc1N.Cl` [GW412617], the “%Inh” value amounted to 15% with MST2; 0% in the experiment with MST3; 0% with MST4; 14% in the experiment with MTOR; 28% in the experiment on MUSK; 21% in the experiment with MYLK2. The “%Inh” value with MYLK4 was found to be 8%; in the experiment on MYLK it was 10%; with MYO3A, 0%; in the experiment on MYO3B, 0%.
Consider `Fc1cccc(COc2nnc(-c3ccc4c(c3)CCO4)o2)c1`, for which the “%Inh” value in the experiment on MST2 stood at 0%; with MST3, 25%; in the experiment on MST4, 0%; in the experiment with MTOR, 3%; in the experiment on MUSK it was 3%; in the experiment on MYLK2, 0%. Also, the “%Inh” value with MYLK4 is 4%; with MYLK, 0%; with MYO3A, 0%; in the experiment with MYO3B it was 5%.
For `COc1ccc(C2=C(Nc3cccc(C(=O)O)c3)C(=O)NC2=O)cc1` [SB-390765], the “%Inh” value came to 0% in the experiment with MST2; 9% in the experiment on MST3; 16% with MST4; 0% in the experiment on MTOR; 9% in the experiment on MUSK; 0% in the experiment with MYLK2. In addition, the “%Inh” value is 0% in the experiment with MYLK4, 14% with MYLK, 12% in the experiment with MYO3A and 0% with MYO3B.
With `Clc1cc(Cl)cc(Nc2ccnc(Nc3cc(Cl)cc(Cl)c3)n2)c1` [GSK175726], the “%Inh” value is 20% in the experiment with MST2; 9% in the experiment on MST3; 0% in the experiment with MST4; 18% in the experiment with MTOR; 2% in the experiment with MUSK; 11% in the experiment on MYLK2. The “%Inh” value stood at 13% in the experiment with MYLK4, 21% in the experiment with MYLK, 10% with MYO3A and 3% in the experiment with MYO3B.
For `CCCc1ccc(S(=O)(=O)NC2CCN(c3ccnc(Nc4ccc(F)cc4)n3)C2)cc1` (stereo not drawn) [GSK1379715], the “%Inh” value was determined as 0% with MST2; 0% in the experiment with MST3; 0% in the experiment on MST4; 0% in the experiment with MTOR; 8% in the experiment on MUSK; 0% in the experiment on MYLK2. For the same compound, the “%Inh” value amounted to 0% in the experiment with MYLK4, 0% in the experiment with MYLK, 11% in the experiment with MYO3A and 0% with MYO3B.
`CN1C(=O)C(Nc2ccc(Cl)c(C(=O)O)c2)=C(c2ccc(Cl)cc2)C1=O` [SB-404290]: the “%Inh” value in the experiment on MST2 worked out at 0%; with MST3 it was 0%; in the experiment with MST4, 33%; in the experiment with MTOR, 0%; with MUSK it was 13%; in the experiment with MYLK2, 0%. Further, the “%Inh” value in the experiment with MYLK4 stood at 5%; with MYLK it was 12%; in the experiment on MYO3A, 11%; in the experiment with MYO3B, 31%.
For `O=C(Nc1ccc2c(c1)OCO2)NC1CCN(c2ccnc(Nc3ccc(F)cc3)n2)C1` (stereo not drawn) [GSK1379724], the “%Inh” value in the experiment with MST2 was determined as 0%; in the experiment on MST3, 0%; in the experiment with MST4, 0%; with MTOR, 5%; in the experiment with MUSK, 2%; in the experiment with MYLK2, 1%. The “%Inh” value in the experiment on MYLK4 is 0%; in the experiment with MYLK it was 0%; with MYO3A, 24%; in the experiment with MYO3B it was 0%.
`Cc1ccc(C(=O)Nc2ccc(Nc3ccnc4cc(-c5ccccn5)ccc34)cc2O)cc1.Cl` [GW440146]: the “%Inh” value in the experiment on MST2 amounted to 0%; in the experiment with MST3, 0%; with MST4 it was 0%; in the experiment with MTOR, 17%; in the experiment on MUSK it was 14%; with MYLK2 it was 6%. The “%Inh” value came out at 0% in the experiment with MYLK4, 5% in the experiment with MYLK, 11% in the experiment on MYO3A and 0% with MYO3B.
Consider `COc1ccccc1-c1ccc2c(NC(=O)C3CC3)n[nH]c2n1` [SB-711239], for which the “%Inh” value in the experiment with MST2 is recorded as 0%; in the experiment with MST3 it was 0%; in the experiment on MST4 it was 0%; in the experiment on MTOR it was 30%; in the experiment with MUSK, 0%; in the experiment on MYLK2 it was 23%. Also, the “%Inh” value was found to be 0% in the experiment on MYLK4, 12% in the experiment on MYLK, 0% in the experiment with MYO3A and 0% in the experiment on MYO3B.
